In PubChem BioAssay (NCI) one finds growth data, which are given here for 40 molecules.

Each structure is given as a SMILES string. Compounds without any hit were thinned out: in the full panel of roughly 83,000, 20% have a hit.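 For each line, cells grew in 96-well plates with the test compound present at a single concentration for 48 hours.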 Unmarked numbers belong to inactive results. The source made the active and inactive calls.

The test system of the test is MCF7 breast. The test is described as follows: NCI-60 one-dose screen, 48 h (100 = growth as untreated, 0 = no growth, -100 = all killed). Conditions: 10 µM unless noted. The procedure: Growth inhibition of the MCF7 human tumor cell line is measured as a screen for anti-cancer activity. Cells are grown in 96 well plates and exposed to the test compound for 48 hours. Compounds are tested at a single concentration, which is 10^-5 M for most compounds. The reported endpoint is percent growth (GI% or GIPRCNT), where numbers from 0 - 100% represent growth inhibition, and numbers from -100% - 0 represent cell death. For example, a value of 40 represents 60% growth inhibition. A value of 0 means no net growth occurred over the course of the experiment. A value of -40 indicates 40% of cells at the beginning of the experiment died by the end of the experiment. A value of -100 means all cells are dead at the end of the experiment.
NCI-60 Human Tumor Cell Lines Screen was performed using the standard one-dose NCI protocol, which is described in more detail at https://dtp.cancer.gov/discovery_development/nci-60/default.htm.
Compounds with GIPRCNT values below 10 were considered active. Activity score was based on GIPRCNT using the following formula: […]
Score is 0 for GIPRCNT values of 100 or above, 50 for GIPRCNT values of 0, and 100 for GIPRCNT values of -100.
Turning to `CC(C)COC(=O)NC(C)(C)C`, the growth is 90.8%.

With `C=CCn1c(C)nc2cc(Nc3nc(Nc4ccc5nc(C)n(CC=C)c5c4)nc4ccccc34)ccc21`, the growth is 92.4%.

For the molecule `Cc1[nH]n(C(=O)c2ccncc2)c(=O)c1N=Nc1ccc(O)c(C(=O)O)c1`, the growth is 109%.

Turning to `CN1CCN(Cc2ccc(NC(=O)c3cccc(C#Cc4cnc(N)c5ncccc45)c3F)cc2C(F)(F)F)CC1`, the growth was -65.1% (active).

On to `Cc1cc(C)c2c(n1)sc1c(Nc3ccc(Cl)cc3Cl)ncnc12`, for which the growth was 19.8%.

Consider `O=c1cc(-c2ccc3c(c2)OCCO3)oc2cc(Cl)ccc12`, for which the growth was 77.8%.

Turning to `CC(CN1CCN(CCOCCO)CC1)CN1c2ccccc2Sc2ccc(Cl)cc21` (stereo not given), the growth was 55.6%.

As for `Fc1cc(-c2nnc3sc(-c4ccc(Cl)cc4)nn23)c(Cl)cc1Cl`, the growth was 86.7%.

For `CN1CCN(Cc2ccc(NC(=O)c3cncc(C#Cc4ncc5cnccn45)c3)cc2C(F)(F)F)CC1`, the growth was 36%.

In the case of `COCCCNCC(=O)Nc1c(C)cccc1C`, the growth was 114%.

As for `O=c1cc(N2CCOCC2)oc2c(-c3ccc4c(c3)OCCO4)csc12`, the growth was 7.92% (active).

Consider `CC(C)N=C1CCCC1C(=S)SSC(=S)C1CCCC1=NC(C)C` (stereo not given), for which the growth is 56.9%.

With `CCN1CCN(Cc2ccc(NC(=O)c3nc4ccc5[nH]ncc5c4c4c3CCCC4)cc2C(F)(F)F)CC1`, the growth is -71.4% (active).

For the molecule `C#CC[C@@H]1C[C@]2(C)[C@H]3CC[C@@H]4[C@H]5C(C(=C)C)CC[C@]5(C(=O)NCCCCN)CC[C@@]4(C)[C@]3(C)CC[C@H]2C(C)(C)[C@H]1OC(C)=O` (stereo not given in full), the growth is -71.6% (active).

`O=c1c2sc3ccccc3c2nnn1-c1ccc(F)c(Cl)c1`: the growth is 63.9%.

Regarding `N=c1n(Cc2ccccc2)c(N)cc(=O)n1Cc1ccccc1`, the growth is 23.4%.

As to `O=C(c1ccc(C(F)(F)F)c(Cl)c1)N(Cc1ccc(Cl)cc1)c1ccc(-c2cc(C(F)(F)F)[nH]n2)c(O)c1`, the growth is 4.31% (active).

Take `CCN(CC)C(Cl)=Nc1ccc(Cl)cc1`: the growth is 101%.

As for `CCc1ccc(Nc2ncnc3c2cnn3-c2cccc(Br)c2)cc1`, the growth is 102%.

Regarding `CNCc1cccc2c1OCCOCCOCCC(C)S(=O)(=O)c1ccc(cc1)-c1cnc(N)c(n1)C(=O)N2` (stereo not given), the growth was 37.9%.

Take `COc1ccc(C2CC(c3cccc(Nc4ccnc5cc(Cl)ccc45)c3)=NN2c2ccccc2)cc1` (stereo not given): the growth was 47.6%.

Regarding `Cc1cc(C)cc(NC(=O)Cn2nncc2CN2C(=O)CSC2=O)c1`, the growth was 93.4%.

Take `Cc1cc(O)c(C2=NN(c3ccc(S(N)(=O)=O)cc3)C(c3ccc(Cl)cc3)C2)c(C)c1Cl` (stereo not given): the growth is 13%.

With `CCN(CC)Cc1cc(Nc2ccnc3cc(Cl)ccc23)cc(-c2ccc(Cl)cc2)c1O`, the growth is 14.8%.

Take `Cc1cc(C)c2c(n1)sc1c(Nc3ccc(OCc4ccccc4)cc3)ncnc12`: the growth is 93.2%.

Turning to `C/C(=N\OC(=O)Nc1cccc(Cl)c1)c1ccccc1`, the growth was 88.1%.

`COc1ccc(NC(=O)c2ccc(C(F)(F)F)nc2Nc2ccc(Cl)cc2C)cc1Cl`: the growth is 9.61% (active).

For the molecule `CC(C)CC(NC(=O)C(CCCN=C(N)N)NC(=O)OCc1ccccc1)C(=O)NC(CNC(=O)/C=C/c1ccccc1)C(C)C` (stereo not given), the growth was 91%.

On to `O=NN(CC(=O)NNc1ccccc1)CC(=O)NNc1ccccc1`, for which the growth was 69.5%.

`Cc1cccc(C(=O)O)n1`: the growth is 104%.

For the molecule `O=C(Cn1nncc1CN1C(=O)CSC1=O)Nc1ccc(F)cc1`, the growth was 94.6%.

On to `CCCCNCC(O)c1cc2c(Cl)cc(Cl)cc2c2cc(C(F)(F)F)ccc12` (stereo not given), for which the growth is -83.5% (active).

Consider `COc1c(C(=O)/C=C/c2ccc(C)o2)c(O)cc2occc12`, for which the growth was 38.5%.

As for `CCCCCCCCCCCCCC[N+](C)(C)CCCCCCCCCCCCCC`, the growth is 77.3%.

Turning to `CNC(=O)c1cc(Oc2ccc(NC(=O)c3nc(S(C)(=O)=O)n(C)c3-c3ccc(F)cc3)cc2)ccn1`, the growth was 79%.

On to `CC1C2CCC(C2)C1COCCOCCO` (stereo not given), for which the growth is 105%.

As to `COc1c(B(O)O)cccc1-c1nc2ccc3[nH]ncc3c2c2c1CCCC2`, the growth was 2.24% (active).

`O=C(NNC(=S)Nc1ccccc1)c1ccc(Nc2ncnc3c2cnn3-c2cccc(Br)c2)cc1`: the growth is 103%.

Regarding `Cc1nn(-c2ccc(Cl)cc2)c(=O)n1CCN1CCOCC1`, the growth was 73.4%.

In the case of `Clc1ccc(-c2nc(Br)cn3ccnc23)cc1`, the growth was 64.1%.
